For experiment [1], the target named is Rap guanine nucleotide exchange factor 3 (Homo sapiens) (UniProt O95398). Description: Confirmatory qHTS for antagonist of cAMP-regulated guanine nucleotide exchange factor 3 (EPAC1) (AID 1645880). Also: nearly all actives have a fitted effect of over 55% in size. Also: potency is read from the fitted curve at half-maximal effect. The gist of the method: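 Released BODIPY-GDP fluoresces less than Rap1-bound BODIPY-GDP; the signal is followed at 480/540 nm at 5-min intervals over 30 min, after 5 min at room temperature. Reactions contain 100 nM EPAC1, 250 nM RAP1B-BODIPY-GDP and 50 uM GDP; results are normalized to ATA and DMSO.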
Rap guanine nucleotide exchange factor 3 (Homo sapiens), sequence (O95398 whole entry, looked up): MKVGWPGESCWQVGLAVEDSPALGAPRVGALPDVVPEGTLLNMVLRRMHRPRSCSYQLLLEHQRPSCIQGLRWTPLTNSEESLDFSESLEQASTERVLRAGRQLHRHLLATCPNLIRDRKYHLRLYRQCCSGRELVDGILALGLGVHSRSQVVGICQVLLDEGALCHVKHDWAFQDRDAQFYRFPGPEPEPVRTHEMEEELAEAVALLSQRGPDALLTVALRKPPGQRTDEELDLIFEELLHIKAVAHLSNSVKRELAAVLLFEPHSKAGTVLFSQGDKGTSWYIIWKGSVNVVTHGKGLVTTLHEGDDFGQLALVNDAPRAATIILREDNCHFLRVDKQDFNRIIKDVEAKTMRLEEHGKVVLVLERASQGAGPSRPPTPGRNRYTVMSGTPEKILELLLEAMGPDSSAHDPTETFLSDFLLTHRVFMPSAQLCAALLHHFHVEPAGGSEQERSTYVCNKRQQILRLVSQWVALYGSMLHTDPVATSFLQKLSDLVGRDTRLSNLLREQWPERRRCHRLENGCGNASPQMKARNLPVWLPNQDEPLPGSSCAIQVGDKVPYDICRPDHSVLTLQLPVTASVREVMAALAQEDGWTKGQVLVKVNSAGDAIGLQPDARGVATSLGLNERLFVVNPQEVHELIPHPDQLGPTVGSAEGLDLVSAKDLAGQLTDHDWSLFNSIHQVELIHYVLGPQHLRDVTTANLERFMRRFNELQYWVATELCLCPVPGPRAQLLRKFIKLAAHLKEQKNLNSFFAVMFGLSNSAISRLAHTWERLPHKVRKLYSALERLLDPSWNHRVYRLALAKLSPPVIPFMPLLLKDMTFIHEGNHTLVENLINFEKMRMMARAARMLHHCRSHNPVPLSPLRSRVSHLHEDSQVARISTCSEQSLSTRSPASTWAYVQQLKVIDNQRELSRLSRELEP
On the technique in general: qHTS replaces the single test concentration by a dilution series.

For experiment [2] the target is unchanged. Description: Confirmatory qHTS for agonist of cAMP-regulated guanine nucleotide exchange factor 3 (EPAC1) (AID 1645881).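 Also: EPAC1 catalysed release of BODIPY-GDP from Rap1B seen as fluorescence loss; 100% = effect of cAMP agonist control; nearly all actives have a fitted effect of over 75% in size.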
Experiment [3] concerns the target Rap guanine nucleotide exchange factor 4 (Homo sapiens) (UniProt Q8WZA2). Briefly: Confirmatory qHTS for agonist of cAMP-regulated guanine nucleotide exchange factor 4 (EPAC2) (AID 1645884).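 Also: nucleotide exchange releases bodipy-GDP from Rap1 and this lowers its fluorescence; % is scaled to controls: 0 for no effect and ±100 for the full control effect; nearly all actives have a fitted effect of over 65% in size.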
Experiment [4] has the same target. Description: Confirmatory qHTS for antagonist of cAMP-regulated guanine nucleotide exchange factor 4 (EPAC2) (AID 1645885). Also: nearly all actives have a fitted effect of over 25% in size. Also: potency is read from the fitted curve at half-maximal effect. As to activity change, negative = inhibition: % is scaled to controls: 0 for no effect and ±100 for the full control effect.
Experiment [5] addresses Rap guanine nucleotide exchange factor 3 (Homo sapiens) (UniProt O95398). Description: Counterscreen qHTS for antagonist of cAMP-regulated guanine nucleotide exchange factor 3 (EPAC1) (AID 1645888). Also: % of control where 0% means no effect. The gist of the method: (§1)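 Measured: fluorescence of BODIPY-GDP bound to Rap1B, which falls as exchange proceeds. Conditions include 50 uM competing GDP, 5 and 30 min reads, and a later cAMP challenge for antagonist detection.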
For orientation: A counterscreen serves to expose hits that act by an unwanted route or on another target.

Experiment [6] has the same target. Description: Counterscreen qHTS for agonist of cAMP-regulated guanine nucleotide exchange factor 3 (EPAC1) (AID 1645889). Also: % of control where 0% means no effect; nearly all actives have a fitted effect of over 40% in size. The method in brief: as §1

Results filed as inconclusive are left out. Values without a mark were called inactive. The source made the active and inactive calls. Calls follow the shape of the dose curve; as a rule, active = well fitted curve in the direction sought with a large enough effect; inconclusive = small, poorly fitted or top-dose-only effect, or another doubt; inactive = no such curve, though single readings can be large; an effect the other way counts as inactive or inconclusive.

Rap guanine nucleotide exchange factor 4 (Homo sapiens), sequence (Q8WZA2 whole entry, looked up): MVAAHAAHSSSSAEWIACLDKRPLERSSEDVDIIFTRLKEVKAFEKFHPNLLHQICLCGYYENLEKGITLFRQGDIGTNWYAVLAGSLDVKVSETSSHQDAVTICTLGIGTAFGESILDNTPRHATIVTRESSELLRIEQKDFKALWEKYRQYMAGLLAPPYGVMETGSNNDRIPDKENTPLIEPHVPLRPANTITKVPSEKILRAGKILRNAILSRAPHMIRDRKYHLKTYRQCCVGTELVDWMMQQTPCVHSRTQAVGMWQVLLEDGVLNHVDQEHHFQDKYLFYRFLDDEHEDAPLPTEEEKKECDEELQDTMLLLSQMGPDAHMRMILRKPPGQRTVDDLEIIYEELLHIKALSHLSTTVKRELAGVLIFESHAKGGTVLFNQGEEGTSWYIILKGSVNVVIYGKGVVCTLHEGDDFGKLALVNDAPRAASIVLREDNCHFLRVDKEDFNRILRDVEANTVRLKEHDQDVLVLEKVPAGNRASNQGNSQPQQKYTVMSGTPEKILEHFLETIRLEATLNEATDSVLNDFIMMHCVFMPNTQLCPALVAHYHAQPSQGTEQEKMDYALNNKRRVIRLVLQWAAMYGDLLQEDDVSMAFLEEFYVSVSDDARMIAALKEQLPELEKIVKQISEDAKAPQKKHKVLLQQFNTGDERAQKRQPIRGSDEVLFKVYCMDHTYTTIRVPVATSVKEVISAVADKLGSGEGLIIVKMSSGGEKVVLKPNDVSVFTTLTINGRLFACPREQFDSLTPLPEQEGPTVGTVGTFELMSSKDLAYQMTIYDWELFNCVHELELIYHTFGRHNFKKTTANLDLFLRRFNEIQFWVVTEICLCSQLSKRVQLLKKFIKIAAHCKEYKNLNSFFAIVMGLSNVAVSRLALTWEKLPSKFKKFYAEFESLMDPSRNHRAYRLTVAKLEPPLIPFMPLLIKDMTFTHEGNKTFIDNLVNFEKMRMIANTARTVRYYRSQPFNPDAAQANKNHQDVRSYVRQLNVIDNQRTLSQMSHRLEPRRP

For the molecule `Cc1ccc(F)c(NC(=O)/C(C#N)=C(\O)c2ccc(C(C)(C)C)cc2)c1`, the Potency in experiment [1] is 8.91 µM (active). The Potency entry in experiment [2] and in experiment [4] was “inactive” throughout. In addition, the activation in experiment [3] was -11.9% [at 17.1 µM, percent relative to cAMP agonist control]; in experiment [6] it was 14.8% [at 30.8 µM]. For the same molecule, in experiment [5], the activity change, negative = inhibition was 8.44% [at 30.8 µM].

With `Cc1cc2[nH]c(=O)c(=O)[nH]c2cc1S(=O)(=O)Nc1cccc(Cl)c1`, in experiment [1], the Potency is 42.6 µM (active). The Potency entry in experiment [2], in experiment [3], in experiment [4], in experiment [5] and in experiment [6] was “inactive” throughout.

As for `Cc1onc(-c2c(F)cccc2Cl)c1C(=O)Oc1ccccc1`, the Potency result in experiment [1], in experiment [2] and in experiment [4] was “inactive” each time. Also, the activation was 1.99% [at 17.1 µM, percent relative to cAMP agonist control] in experiment [3] and 7.91% [at 30.8 µM] in experiment [6]. For the same molecule, the activity change, negative = inhibition in experiment [5] was -3.3% [at 30.8 µM].

`CCOCCCn1c(=N)c(C(=O)NC(C)c2ccccc2)cc2c(=O)n3cccc(C)c3nc21` (centres undefined): the Potency result in experiment [1], in experiment [2], in experiment [3], in experiment [4], in experiment [5] and in experiment [6] was “inactive” throughout.

With `COC(=O)c1ccc(OC(=O)c2ccc(OC)cc2)c(OC)c1`, the Potency entry in experiment [1], in experiment [2] and in experiment [4] was “inactive” throughout. Besides, the activation in experiment [3] was 7.15% [at 17.1 µM, percent relative to cAMP agonist control]; in experiment [6] it was 6.57% [at 30.8 µM]. The activity change, negative = inhibition in experiment [5] was -8.27% [at 30.8 µM].

As for `O=CN1N=C(c2ccccc2)CC1c1ccc(Cl)cc1` (centres undefined), the Potency result in experiment [1], in experiment [2], in experiment [3], in experiment [4], in experiment [5] and in experiment [6] was “inactive” in each case.

As to `CC(C)Sc1nc2sccc2c(=O)n1-c1ccccc1`, the Potency result in experiment [1], in experiment [2], in experiment [3], in experiment [5] and in experiment [6] was “inactive” each time. Besides, the Potency in experiment [4] is 42.6 µM (active).

In the case of `CCOc1cc(/C=N/Nc2ccc(S(=O)(=O)Nc3ccccc3C(=O)O)cc2[N+](=O)[O-])cc(Cl)c1O`, in experiment [1], the Potency is 33.8 µM (active). For the same molecule, the Potency result in experiment [2], in experiment [3], in experiment [4], in experiment [5] and in experiment [6] was “inactive” throughout.

With `COc1cccc(OC)c1C(=O)Nc1ccccc1Sc1ccccc1`, the Potency result in experiment [1], in experiment [2], in experiment [3], in experiment [4], in experiment [5] and in experiment [6] was “inactive” each time.

Turning to `CCc1ccc(S(=O)(=O)Nc2cc3c(cc2C)n(C)c(=O)n3C)cc1`, the Potency result in experiment [1], in experiment [2] and in experiment [4] was “inactive” in each case. The activation was 6.63% [at 17.1 µM, percent relative to cAMP agonist control] in experiment [3] and 18.2% [at 30.8 µM] in experiment [6]. In addition, in experiment [5], the activity change, negative = inhibition is -10.1% [at 30.8 µM].

For `CCOc1ccc(NS(=O)(=O)c2cc3c(cc2C)N(C)CCO3)cc1`, the Potency result in experiment [1], in experiment [2] and in experiment [4] was “inactive” each time. Besides, the activation in experiment [3] was 7.18% [at 17.1 µM, percent relative to cAMP agonist control]; in experiment [6], 29.5% [at 30.8 µM]. For the same molecule, the activity change, negative = inhibition in experiment [5] is -12% [at 30.8 µM].

Regarding `C=CCOC(=O)C1=C(C)Nc2nnnn2C1c1cccs1` (centres undefined), the Potency entry in experiment [1], in experiment [2], in experiment [3], in experiment [4], in experiment [5] and in experiment [6] was “inactive” each time.

Take `Cc1ccc(S(=O)(=O)N2[C@@H](c3ccc(Cl)c(Cl)c3)C(C(=O)O)=C[C@H]2CC2CCCC2)cc1`: in experiment [1], the Potency was 44.7 µM (active). Besides, the Potency entry in experiment [2] and in experiment [4] was “inactive” each time. Besides, the activation was 11.3% [at 17.1 µM, percent relative to cAMP agonist control] in experiment [3] and 18.3% [at 30.8 µM] in experiment [6]. Besides, the activity change, negative = inhibition in experiment [5] was -8.49% [at 30.8 µM].

Take `COc1ccc(C(CC(=O)N2CCOCC2)c2c(OC)cc(OC)c3c(-c4ccccc4)cc(=O)oc23)cc1` (centres undefined): the Potency in experiment [1] was 37.9 µM (active). Moreover, the Potency result in experiment [2], in experiment [3], in experiment [4], in experiment [5] and in experiment [6] was “inactive” each time.

In the case of `CCCCNC(=O)NC12CC3CC(CC(C3)C1)C2`, the Potency entry in experiment [1], in experiment [2], in experiment [3], in experiment [4], in experiment [5] and in experiment [6] was “inactive” each time.

Consider `Cc1ccc(-n2nc3c(=O)n(CCCC(=O)NCc4ccccc4C)nc(C)c3c2C)cc1`, for which the Potency result in experiment [1], in experiment [2], in experiment [3], in experiment [4], in experiment [5] and in experiment [6] was “inactive” throughout.

Regarding `COc1ccccc1Oc1ccnc2cc(Cl)ccc12`, the Potency entry in experiment [1], in experiment [2] and in experiment [4] was “inactive” each time. Also, the activation in experiment [3] is 3.38% [at 17.1 µM, percent relative to cAMP agonist control]; in experiment [6], 5.9% [at 30.8 µM]. Moreover, in experiment [5], the activity change, negative = inhibition is 3.13% [at 30.8 µM].

For `O=[N+]([O-])c1cc(Cl)ccc1NCCc1ccccn1`, the Potency result in experiment [1], in experiment [2] and in experiment [4] was “inactive” each time. Moreover, the activation was -1.04% [at 17.1 µM, percent relative to cAMP agonist control] in experiment [3] and -0.252% [at 30.8 µM] in experiment [6]. In addition, the activity change, negative = inhibition in experiment [5] is -15.1% [at 30.8 µM].

`COc1ccc(N2CCN(C(=O)CCc3ccccc3OC)CC2)cc1`: the Potency result in experiment [1], in experiment [2], in experiment [3], in experiment [4], in experiment [5] and in experiment [6] was “inactive” in each case.

On to `COc1cccc(/C=C2\SC(=S)N(NS(=O)(=O)c3ccccc3)C2=O)c1OC`, for which the Potency in experiment [1] is 33.8 µM (active); in experiment [4], 37.9 µM (active). For the same molecule, the Potency result in experiment [2], in experiment [3], in experiment [5] and in experiment [6] was “inactive” in each case.

Consider `Cc1cc(N=Nc2ccccc2C(=O)O)c(C)c(C)c1O`, for which the Potency in experiment [1] was 39.8 µM (active). Also, the Potency entry in experiment [2] and in experiment [4] was “inactive” in each case. For the same molecule, the activation in experiment [3] was -13.7% [at 17.1 µM, percent relative to cAMP agonist control]; in experiment [6] it was 4.71% [at 30.8 µM]. The activity change, negative = inhibition in experiment [5] is -28.9% [at 30.8 µM].

For `CN(C)c1ccccc1C(=O)N1CCCC(C(=O)c2ccc3ccccc3c2)C1` (centres undefined), the Potency result in experiment [1], in experiment [2] and in experiment [4] was “inactive” in each case. Moreover, the activation in experiment [3] is 10.4% [at 17.1 µM, percent relative to cAMP agonist control]; in experiment [6], 21.4% [at 30.8 µM]. For the same molecule, in experiment [5], the activity change, negative = inhibition was -1.02% [at 30.8 µM].

Take `Nc1nc(NCC(=O)O)nc(NCc2ccccc2)c1[N+](=O)[O-]`: the Potency result in experiment [1], in experiment [2], in experiment [3], in experiment [4], in experiment [5] and in experiment [6] was “inactive” each time.

Regarding `CCNC(C(=O)c1c[nH]c2c(CC)cccc12)c1ccccc1` (centres undefined), the Potency result in experiment [1], in experiment [2], in experiment [3], in experiment [4], in experiment [5] and in experiment [6] was “inactive” each time.

For `CC(=O)N1CCN(C(=O)COc2ccc(Br)cc2)CC1`, the Potency entry in experiment [1], in experiment [2], in experiment [3], in experiment [4], in experiment [5] and in experiment [6] was “inactive” each time.

With `Cc1nc2c(C(=O)NCCC(C)C)c[nH]n2c(=O)c1Cl`, the Potency entry in experiment [1], in experiment [2], in experiment [3], in experiment [5] and in experiment [6] was “inactive” each time. In addition, the Potency in experiment [4] is 84.9 µM (active).

For the molecule `O=C(OC1CCOC1=O)c1ccc(-c2nc3ccccc3s2)s1` (centres undefined), the Potency entry in experiment [1], in experiment [2], in experiment [3], in experiment [5] and in experiment [6] was “inactive” in each case. Also, in experiment [4], the outcome was “inactive [at 12.7 µM]”.

With `Cc1ccc(S(=O)(=O)N2[C@@H](c3ccc(Br)cc3)C(C(=O)O)=CC[C@H]2c2ccc(Cl)cc2)cc1`, the Potency in experiment [1] was 75.7 µM (active). Besides, the Potency entry in experiment [2], in experiment [3], in experiment [4], in experiment [5] and in experiment [6] was “inactive” each time.

With `CCC1CCCCN1CCCNC(=O)c1ccc(CS(=O)(=O)Cc2ccccc2F)o1` (centres undefined), the Potency entry in experiment [1], in experiment [2], in experiment [3], in experiment [4], in experiment [5] and in experiment [6] was “inactive” throughout.

On to `CCn1c2ccccc2c2nnc(SCC(=O)N(C)C3CCS(=O)(=O)C3)nc21` (centres undefined), for which the Potency result in experiment [1], in experiment [2] and in experiment [4] was “inactive” each time. In addition, the activation in experiment [3] was 3.11% [at 17.1 µM, percent relative to cAMP agonist control]; in experiment [6], 4.22% [at 30.8 µM]. The activity change, negative = inhibition in experiment [5] was 5.48% [at 30.8 µM].

As for `COc1ccc(C=NNc2ccc([N+](=O)[O-])cc2S(=O)(=O)Nc2ccccc2C(=O)O)cc1OC`, the Potency in experiment [1] is 25.1 µM (active). In addition, the Potency result in experiment [2] and in experiment [4] was “inactive” throughout. The activation is -2.2% [at 17.1 µM, percent relative to cAMP agonist control] in experiment [3] and 21.9% [at 30.8 µM] in experiment [6]. Also, the activity change, negative = inhibition in experiment [5] is -11.2% [at 30.8 µM].

Turning to `Cc1ccc(C(=O)O/N=C(\c2ccccc2)c2cccnc2)cc1`, the Potency result in experiment [1], in experiment [2] and in experiment [4] was “inactive” each time. Also, the activation was -3.55% [at 17.1 µM, percent relative to cAMP agonist control] in experiment [3] and 8.08% [at 30.8 µM] in experiment [6]. The activity change, negative = inhibition in experiment [5] was 3.07% [at 30.8 µM].

Take `CC(C)c1c(Cl)c(O)c(-c2ccccc2)c(=O)n1-c1ccc(F)cc1`: in experiment [1], the Potency is 19 µM (active). For the same molecule, the Potency entry in experiment [2], in experiment [3], in experiment [4], in experiment [5] and in experiment [6] was “inactive” each time.

As for `Cc1cc2c(c(=O)o1)C(c1ccc([N+](=O)[O-])o1)C(C#N)=C(N)O2` (centres undefined), the Potency entry in experiment [1], in experiment [2], in experiment [3], in experiment [4], in experiment [5] and in experiment [6] was “inactive” in each case.

Source of the values: PubChem BioAssay (NCATS).
